Screening results (PubChem BioAssay)
KB-V1 cytotox: KB-V1 MDR subline cytotoxicity; Potency, µM (titrated, usually from 46.1 µM), most hits filed as cytotoxic; actives 3.4% (n = 400,000); KB-V1 MDR cells viability, CellTiter-Glo, 72 h; further: nearly all actives have a fitted effect of over 60% in size
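Cells of the MDR subline KB-V1 are plated, dosed with compound at multiple concentrations, and incubated 72 h at 37 degrees C; CellTiter-Glo is then added and luminescence read after 10 min.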
HT1080NT lethal: kills 2HG-producing HT-1080-NT fibrosarcoma cells. AID 686970. actives 1.6% (n = 360,000). HT-1080-NT fibrosarcoma viability, CellTiter-Glo ATP luminescence, 48 h. Potency, µM (titrated, usually from 46.1 µM), for inactives: top-dose activity, negative = less viability, usual class: cytotoxic;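 further: NT is the 2HG producing partner of a matched IDH1 knockdown line; 0% = DMSO-treated cells and -100% = media-only wells without cells; nearly all actives have a fitted effect of over 55% in size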
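HT-1080-NT; 750 cells/well; 5% FBS RPMI; 48 h compound, 37 degrees C; CellTiter-Glo luminescence; curve fitting and curve-class assignment.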
KB-3-1 cytotox: kills parental KB-3-1 adenocarcinoma cells; KB-3-1 viability, CellTiter-Glo ATP luminescence, 72 h; Potency, µM (doses to about 46.1 µM), hits mostly cytotoxic; actives 1.4% (n = 400,000); further: nearly all actives have a fitted effect of over 60% in size
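Cytotoxicity in the drug-sensitive parental line KB-3-1 was scored as loss of CellTiter-Glo luminescence following 72 h incubation with compound. Values come from curve fitting of normalized concentration-response data.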
TDP1 cell CPT: growth inhibition of DT40 Tdp1-/-;hTDP1 cells with camptothecin (screen for TDP1 inhibitors). actives 12% (n = 420,000). AID 686979. Potency, µM (doses to about 46.2 µM), without a hit: top-dose activity change, negative = growth inhibition, actives largely listed as inhibitors. chicken DT40 Tdp1-/-;hTDP1 cells + 20 nM CPT, ATP luminescence, 48 h; further: nearly all actives have a fitted effect of over 55% in size
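Chicken DT40 Tdp1-/- cells stably complemented with human TDP1 were seeded at 400 cells/well in medium containing 20 nM camptothecin, exposed to pin-transferred compounds, and grown at 37 °C for at least 48 hr. Viability was read as ATP luminescence.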
TDP1 cell noCPT: qHTS for Inhibitors of human tyrosyl-DNA phosphodiesterase 1 (TDP1): qHTS in cells in absence of CPT; DT40 Tdp1-/- hTDP1 cells, no CPT, ATP luminescence, 48 h; Potency, µM (doses to about 46.2 µM), for the others: at the top dose activity change, negative = growth inhibition, actives largely listed as inhibitors; actives 15% (n = 420,000); AID 686978, 2013; further: nearly all actives have a fitted effect of over 55% in size
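Camptothecin absent (DMSO only). Human TDP1-complemented DT40 knockout cells, 400 cells/well, 37 °C for minimum 48 hr; ATP measured via CellTiter-Glo, 30 min dark incubation, luminescence.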
HT1080 IDH1KD tx: kills HT-1080 cells with IDH1 knockdown. HT-1080 IDH1 knockdown viability, ATP luminescence, 48 h. Potency, µM (titrated, usually from 46.1 µM), inactives show at the highest dose activity, negative = toxicity, usual class: cytotoxic. actives 2% (n = 360,000). AID 686971;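 further: 0% = DMSO wells and -100% = cell-free medium wells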
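CellTiter-Glo luminescence after 48 h compound exposure at 37 degrees C of IDH1-knockdown HT-1080 cells in 5% FBS RPMI. %Activity scaled between DMSO wells and cell-free media wells, with curves fitted and assigned curve classes.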
An asterisk follows results filed as active; i = inactive; ? = inconclusive; . = no result shown. A selection follows. The call rests on the fitted dose curve; in most records, active means well fitted curve in the direction sought with a large enough effect; inconclusive means small, poorly fitted or top-dose-only effect, or another doubt; inactive means no such curve, though single readings can be large; an effect the other way counts as inactive or inconclusive. Unless noted, on the % scale 0 is the no-effect control and ±100 the full control effect; potency means the concentration at half of the fitted maximal effect.

SMILES	KB-V1 cytotox	HT1080NT lethal	KB-3-1 cytotox	TDP1 cell CPT	TDP1 cell noCPT	HT1080 IDH1KD tx
CCc1cc(C(=O)N2CCCC(C(=O)c3ccc(OC)c(F)c3)C2)n(C)n1 (stereo not drawn)	i	16%	i	?	?	-7%
CC(C)(C)C(=O)Nc1ccc(N2CCN(C(=O)c3cccs3)CC2)cc1	i	5%	i	-7%	-23%	3%
Cc1noc(C)c1S(=O)(=O)N(CC(=O)N1CCc2ccccc21)c1ccc(C(C)C)cc1	i	3%	i	7%	?	2%
CN1OC[C@@H]2CN(C(=O)c3cccc4ccccc34)[C@H](c3ccccc3Br)C[C@@H]21	i	4%	i	5%	5%	5%
Nc1nnc2c(n1)[nH]c1ccccc12	?	.	i	-19%	?	.
COc1cccc(C(=O)Nc2nnc(S(=O)(=O)N(C)Cc3ccccc3)s2)c1	i	-15%	i	?	-18%	-14%
